From PubChem BioAssay
Bead autofluor: counter-screen for toxin protease inhibitors: compound fluorescence; fluorescence intensity (concentration not given with the values); 3.1% of 360,000 active; AID 624483; compound autofluorescence counterscreen, microsphere flow cytometry; stronger effect = higher value; in the data active = fluorescence intensity above about 16000; inconclusive = no clear call, values can overlap the other calls
BoNT-A LC inh2: inhibitors of Botulinum neurotoxin A light chain protease; multiplex microsphere protease substrate cleavage, flow cytometry; inhibition, % at 10 µM; 0.17% of 360,000 active
MazEF act: increases E. coli MazEF RNase cleavage of RNA. 0.32% of 350,000 active. FAM/BHQ RNA-DNA oligo cleavage fluorescence, 5 h. P0AE70. activation, % at 20 µM; in the data active = activation above about 50%
Vc quorum ag-1: induces V. cholerae light production without autoinducers | V. cholerae BH1578 lux reporter, luminescence, 6 h | activation, % at 18.7 µM | 0.16% of 350,000 active | AID 588436; in the data active = activation mostly above about 9.7%, no sharp cut-off; inconclusive = no clear call, values can overlap the other calls; inactive = mostly below about 3.7%
BoNT F protease: BoNT F light chain protease inhibition; AID 588497; inhibition, % at 10 µM; Multiplex microsphere protease cleavage assay, flow cytometry; 0.22% of 360,000 active; in the data active = inhibition above about 35%, passing the limit was not always enough; inconclusive = no clear call, values can overlap the other calls
Anthrax LF inh2: anthrax lethal factor protease inhibition | P15917 | 0.12% of 360,000 active | inhibition, % at 10 µM | multiplex microsphere protease cleavage assay, LF
Vc quorum ag-2: inducers of V. cholerae quorum light production without autoinducers; shares compounds with Vc quorum ag-1; V. cholerae BH1578 lux reporter, luminescence, 6 h; activation, % at 50 µM; 620 tested, under 10 active; AID 602243; call rule not given here
HeLa 24h tox: kills HeLa cells within 24 hours. shares compounds with Vc quorum ag-1. HeLa viability, CellTiter-Glo ATP luminescence. activity change, negative = cytotoxicity, % at 35 µM. 25 tested, under 10 active. AID 624140;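 active = signal drop with fitted half-maximal concentration at or below twice the highest valid dose; inconclusive = flat curve with 30 to 70% loss, or poor fit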
Of the large screens only hits and unclear results are named; the others gave an inactive call (follow-up assays come after a bar, where shown). Hits are enriched below; roughly 3.9% of the tested compounds scored in any of these assays. Cut-off read from the data, not from the text of the source, unless noted: active = inhibition above about 30%; inconclusive = no clear call, values can overlap the other calls; inactive = below that.

CSCCC(NC(=O)OCc1ccccc1)NC(=O)OCc1ccccc1	none (no result: MazEF act, Vc quorum ag-1)
CCCCN(Cc1nc2ccccc2c(=O)[nH]1)C(=O)CN1C(=O)NC2(CCCCC2)C1=O	Vc quorum ag-1 110 | Vc quorum ag-2 inactive
COc1cccc(-c2nnc3sc(-c4cccs4)nn23)c1	none
Cc1c(C(=O)c2ccc(F)cc2F)c2ccccn2c1CCc1ccccn1	none | Vc quorum ag-2 inactive
COc1cccc(CNC(=O)CN2C(=O)COc3ccc(S(=O)(=O)N4CCC(C)CC4)cc32)c1	none
CCc1sc(N(C(=O)Cc2ccccc2)c2ccc(F)cc2)nc1-c1ccccc1	none | Vc quorum ag-2 inactive
COc1ccc(CNC(=O)CSc2nc3c(oc4ccccc43)c(=O)n2CC2CCCO2)cc1 (centres undefined)	none | Vc quorum ag-2 inactive
O=C(NCc1ccco1)c1cc2n(n1)C(C(F)(F)F)CC(c1ccc(Cl)c(Cl)c1)N2 (centres undefined)	Bead autofluor 17695 | Vc quorum ag-2 inactive
O=C(COC(=O)CNC(=O)c1ccco1)NCCN1C(=O)CSC1=O	none | Vc quorum ag-2 inactive
C/C(Cn1cnc([N+](=O)[O-])n1)=N\NC(=O)c1ccc(F)cc1	none
CN(Cc1ccc(Cl)cc1)C(CCc1ccccc1)C(=O)NC1CCCCC1 (centres undefined)	none (no result: MazEF act, Vc quorum ag-1)
O=C(c1ccc(C(=O)N2CCOCC2)nc1)N1CCOCC1	Vc quorum ag-1 17 | Vc quorum ag-2 inactive
CCOC(=O)COc1ccccc1/C=C\[N+](=O)[O-]	none
CCCC1=C(C(=O)OCC)C(c2ccc(F)cc2)n2ncnc2N1 (centres undefined)	none
CCn1nnnc1NCc1cccn1C	none | HeLa 24h tox inactive
CCc1nc2ccc(C(=O)N3CCN(S(=O)(=O)CC)CC3)cn2c1N(CC)CCOC	none (no result: MazEF act)
CCOc1c(Br)cc(C(=O)Nc2cccc(S(=O)(=O)N3CCOCC3)c2)cc1OC	none
CCOC(=O)c1c(C)n(Cc2ccccc2)c2ccc(O)cc12	none
Cc1ccccc1S(=O)(=O)N1C[C@H]2CON(C)[C@H]2C[C@H]1c1cccc(N2CCOCC2)c1	none
Cc1cc(Cl)ccc1OCC(=O)OCC(=O)NC1CCS(=O)(=O)C1 (centres undefined)	none | Vc quorum ag-2 inactive
CN(CCc1ccccc1)c1cc2c(c3c1ccn3C)C1CCC2C1 (centres undefined)	none (no result: MazEF act, Vc quorum ag-1)
CC1CCCC(C)N1C(=O)COC(=O)c1n[nH]c(=O)c2ccccc12 (centres undefined)	none
CC(C)(C)Cc1nc(-c2ccccn2)no1	none | Vc quorum ag-2 inactive
O=C(CN1C(=O)COc2ccccc21)c1ccc(Cl)cc1	Vc quorum ag-1 17 | Vc quorum ag-2 inactive
Cc1cc(Cl)ccc1OC(C)C(=O)N1CCCN(C(=O)C(C)Oc2ccc(Cl)cc2C)CC1 (centres undefined)	none
Cc1ccc(S(=O)(=O)c2cc3c(=O)n4ccccc4nc3n(C)c2=N)cc1C	none
O=C(CN1CCN(c2ncccn2)CC1)NCc1ccc2c(c1)OCO2	none
COc1ccccc1NC(=O)COc1ccc2c(c1)OCO2	Bead autofluor inconclusive, Vc quorum ag-1 105 | Vc quorum ag-2 inactive
COc1cccc(NC(=O)C2CC(=O)OC23CCOC(C)(C)C3)c1 (centres undefined)	none | Vc quorum ag-2 inactive
O=C(COc1ccccc1)NC1CCCN(Cc2ccccc2)C1 (centres undefined)	none (no result: Bead autofluor, BoNT-A LC inh2, MazEF act, Vc quorum ag-1, BoNT F protease, Anthrax LF inh2) | HeLa 24h tox inactive
COc1ccc(OCC(=O)Nc2ccccc2OC)cc1	Vc quorum ag-1 29 | Vc quorum ag-2 inactive
COc1ccc(OCC(=O)NC2CCCN(Cc3ccc(Cl)cc3)C2)cc1 (centres undefined)	none (no result: Vc quorum ag-1) | Vc quorum ag-2 inactive
CCc1cccc(NC(=O)C2CCCN2S(=O)(=O)c2cccc3cccnc23)c1 (centres undefined)	none
CCOCCn1c(SC(C)C(C)=O)nc2c1c(=O)[nH]c(=O)n2C (centres undefined)	none
O=C1C(=O)N(CC(=O)N2CCCC2)c2ccccc21	none
Cc1cc(C(F)(F)F)nn1Cc1n[nH]c(=S)n1-c1cccc(Cl)c1	none
